Experiment [1] is described as follows: Nuclear factor erythroid 2-related factor 2/antioxidant responsive element (Nrf2/ARE) small molecule agonists: qHTS cell viability counter screen in human keratinocytes (AID 1919968; active means well fitted curve in the direction sought with a large enough effect in the repeat runs; an effect the other way counts as inactive or inconclusive; further: nearly all actives have a fitted effect of over 55% in size). Put shortly: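 Measured as CellTiter-Fluor fluorescence, this readout tracks cytotoxicity in the same wells as the ARE-luciferase screen. HaCaT reporter cells (1,500/well) received compounds after a 5 h pre-incubation and were exposed for 23 h.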
(In general: qHTS replaces the single test concentration by a dilution series.)

A short description of experiment [2]: Nuclear factor erythroid 2-related factor 2/antioxidant responsive element (Nrf2/ARE) small molecule agonists: luciferase reporter gene qHTS assay in human keratinocytes (AID 1919969). Further: nearly all actives have a fitted effect of over 35% in size. Further: potency means the concentration at half of the fitted maximal effect. On the technique in general: In a reporter assay the amount or activity of a reporter protein is the signal.
For experiment [3], the target named is Gonadotropin-releasing hormone receptor (Homo sapiens) (UniProt P30968). The experiment in a line: Human gonadotropin-releasing hormone receptor (GnRHR) small molecule agonists, calcium flux assay in GnRHR-HEK293 cells (AID 1920063). Further: nearly all actives have a fitted effect of over 35% in size. Put shortly: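 Fluorescence kinetics (480 nm excitation, 540 nm emission; 3 min, 1 s steps) report calcium mobilisation in human GnRHR-HEK293 cells in agonist mode. Dye incubation: 1 h, 37 C.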
Gonadotropin-releasing hormone receptor (Homo sapiens), sequence (P30968 whole entry, looked up): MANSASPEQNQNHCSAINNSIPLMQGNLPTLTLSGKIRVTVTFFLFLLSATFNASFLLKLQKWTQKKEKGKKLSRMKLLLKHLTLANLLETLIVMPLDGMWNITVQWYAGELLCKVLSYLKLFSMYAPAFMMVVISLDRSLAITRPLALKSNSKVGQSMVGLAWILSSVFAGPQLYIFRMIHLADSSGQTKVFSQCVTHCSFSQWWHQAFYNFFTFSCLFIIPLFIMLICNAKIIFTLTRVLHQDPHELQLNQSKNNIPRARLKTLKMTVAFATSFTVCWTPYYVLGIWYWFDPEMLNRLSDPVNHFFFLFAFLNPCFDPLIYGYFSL

Experiment [4] has as its target KiSS-1 receptor (Homo sapiens) (UniProt Q969F8). The experiment in a line: Human kisspeptin (KISS1R) small molecule agonists, calcium flux assay in KISS1R-HEK293 cells (AID 1920064; active means well fitted curve in the direction sought with a large enough effect in the repeat runs; an effect the other way counts as inactive or inconclusive). Put shortly: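 Measures KISS1R agonism through calcium-sensitive dye fluorescence in stably transfected HEK293 cells, read for 3 min after pin-tool compound delivery; 15-point titrations in triplicate.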
(Calcium assays in cells follow changes in intracellular calcium, usually with a dye or a luminescent sensor.)

Experiment [5] is described as follows: G protein-coupled receptor (GPCR) small molecule agonists, calcium flux assay: HEK293 wild type cell line counter screen (AID 1920065). Put shortly: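 Readout: fluorescence at 480 nm excitation/540 nm emission, sampled at 1 s intervals for 3 min. Cells had been cultured 18 h, then dye-loaded 1 h at 37 C before compound or ATP addition.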
Experiment [6] in a line: p53 small molecule agonists, cell-based qHTS assay with human liver microsomes (AID 1963577). Put shortly: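 p53RE-bla reporter cells were pre-incubated 5 h at 37 C, then treated with compounds plus human liver microsomes (0.5 mg/mL final) and NADPH (0.5 mg/mL final) for 16 h at 37 C. Beta-lactamase activity was read by LiveBLAzer fluorescence after 2 h at room temperature.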

Experiment [7] can be described thus: p53 small molecule agonists, cell-based qHTS assay with rat liver microsomes (AID 1963578). Put shortly: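 p53RE-bla cells were exposed to compounds together with rat liver microsomes (0.5 mg/mL final) and NADPH (0.5 mg/mL final) for 16 h at 37 C, then read by LiveBLAzer beta-lactamase fluorescence after 2 h at room temperature.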
Experiment [8] in a line: p53 small molecule agonists, cell-based qHTS assay with human liver microsomes: qHTS cell viability counter screen (AID 1963579). Further: nearly all actives have a fitted effect of over 45% in size. Put shortly: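 p53RE-bla cells (4,000/well) were pre-incubated 5 h at 37 C, then given compounds in DMSO plus human liver microsomes (0.5 mg/mL final) and NADPH (0.5 mg/mL final) for 16 h at 37 C. Viability was read by CellTiter-Glo luminescence.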

Experiment [9] can be described thus: p53 small molecule agonists, cell-based qHTS assay with rat liver microsomes: qHTS cell viability counter screen (AID 1963580). Further: nearly all actives have a fitted effect of over 45% in size. Put shortly: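 Viability is assessed in parallel with the p53 reporter read: HCT-116 p53RE-bla cells receive compounds plus rat microsomes and NADPH (0.5 mg/mL final apiece), incubate 16 h at 37 C, and then CellTiter-Glo luminescence is recorded.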

A short description of experiment [10]: p53 small molecule agonists, cell-based qHTS assay (AID 1963582; active means well fitted activation curve with a large enough effect in the signal ratio in the repeat runs, not every such curve was filed as active; the % refers to the signal ratio). Put shortly: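 Compounds are pin-transferred in DMSO onto p53RE-bla cells and incubated 16 h at 37 C. The B/G FRET beta-lactamase substrate is then applied for 2 h at RT and fluorescence recorded.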
In experiment [11] the target is 5-hydroxytryptamine receptor 2A (Homo sapiens) (UniProt P28223). The experiment in a line: 5-hydroxytryptamine receptor 2A (HTR2A) small molecule antagonists, cell-based qHTS assay (AID 1963586). Further: nearly all actives have a fitted effect of over 45% in size. Further: potency means the concentration at half of the fitted maximal effect. Put shortly:
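Antagonist-mode intracellular calcium assay: DOI (4 nM) added after 5 min compound pre-incubation at room temperature to dye-loaded HTR2A-CHO cells. Fluorescence followed for 3 min, sampled every second.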

Experiment [12] has as its target Muscarinic acetylcholine receptor M1 (Homo sapiens) (UniProt P11229). Briefly: Cholinergic receptor muscarinic 1 (CHRM1) small molecule agonists, cell-based qHTS assay (AID 1963589). Further: nearly all actives have a fitted effect of over 35% in size. Put shortly: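 Each compound was tested at 15 concentrations across three independent runs on dye-loaded CHO cells stably expressing human CHRM1, reading intracellular calcium fluorescence kinetically at 1 sec intervals.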

Experiment [13] in a line: cAMP Responsive Elements (CRE) small molecule agonists, cell-based qHTS assay (AID 1963590). Put shortly: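 Cell line: CRE-bla HEK 293T; medium DMEM/10% dialyzed FBS/0.1 mM NEAA/1 mM pyruvate/25 mM HEPES; 3 h compound exposure; beta-lactamase FRET readout after 2 h substrate loading at RT.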
Experiment [14] is described as follows: cAMP Responsive Elements (CRE) small molecule antagonists, cell-based qHTS assay (AID 1963591; active means well fitted inhibition curve with a large enough effect in the signal ratio in the repeat runs, not every such curve was filed as active; the % refers to the signal ratio). Put shortly: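 Inhibition of NKH477-driven (0.25 uM final) CRE-beta-lactamase signal in HEK293T cells, 3 h compound exposure at 37 °C, detected by FRET substrate fluorescence.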
The target in experiment [15] is Beta-2 adrenergic receptor (Homo sapiens) (UniProt P07550). Briefly: Adrenergic beta2 receptor (ADRB2) small molecule antagonists, cell-based qHTS assay (AID 1963592). Further: series mostly up to about 92 µM; nearly all actives have a fitted effect of over 50% in size. Put shortly:
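Cells (CHO, stable ADRB2 overexpression) incubated 18-20hr at 37C; compounds added from DMSO; agonist mix (1nM isoproterenol, 100uM IBMX, 25uM Ro-20-1724) added; 0.5hr RT; d2-cAMP and anti-cAMP-cryptate added; 1hr RT; 665/615 nm read.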

The target is the same in experiment [16]. Briefly: Adrenergic beta2 receptor (ADRB2) small molecule agonists, cell-based qHTS assay (AID 1963593).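 Further: CHO cells stably overexpressing human ADRB2.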 Put shortly:
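CHO cells stably over-expressing ADRB2 were plated overnight at 37C, then dosed with compounds plus a stimulation mix containing 100uM IBMX and 25uM Ro-20-1724 for 0.5hr at room temperature. cAMP was measured by HTRF competition, 1hr.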

For experiment [17], the target named is D(2) dopamine receptor (Homo sapiens) (UniProt P14416). Briefly: Dopamine D2 receptor (DRD2) small molecule agonists, cell-based qHTS assay (AID 1963594). Further: nearly all actives have a fitted effect of over 35% in size. Further: potency means the concentration at half of the fitted maximal effect. Put shortly:
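HEK293 cells stably expressing human DRD2, pre-treated with PDE inhibitor Ro20-1724 (0.1 mM final) and compound 10 min at room temperature, then stimulated with NKH477 (200nM […]) for 30 min. cAMP read by HTRF (665/620 nm).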

The target is the same in experiment [18]. Briefly: Dopamine D2 receptor (DRD2) small molecule antagonists, cell-based qHTS assay (AID 1963595; active means well fitted inhibition curve with a large enough effect in the signal ratio in the repeat runs, with a control signal flat; the % refers to the signal ratio). Put shortly: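 HEK293 cells stably expressing DRD2, preincubated with 0.1 mM Ro20-1724 and compounds 10 min, were stimulated with 200 nM NKH477 plus 12 nM quinpirole for 30 min at room temperature; cAMP measured by HTRF (665/620 nm).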
The target in experiment [19] is 5-hydroxytryptamine receptor 2A (Homo sapiens) (UniProt P28223). The experiment in a line: 5-hydroxytryptamine receptor 2A (HTR2A) small molecule agonists, cell-based qHTS assay (AID 1963587). Further: nearly all actives have a fitted effect of over 30% in size. Further: potency means the concentration at half of the fitted maximal effect. Put shortly: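 CHO cells stably expressing human HTR2A, plated 18 h, loaded with calcium dye 1 h at 37 C. Agonist mode: compounds added and intracellular calcium fluorescence recorded kinetically for 2 min at 1 sec intervals.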
5-hydroxytryptamine receptor 2A (Homo sapiens), sequence (P28223 whole entry, looked up): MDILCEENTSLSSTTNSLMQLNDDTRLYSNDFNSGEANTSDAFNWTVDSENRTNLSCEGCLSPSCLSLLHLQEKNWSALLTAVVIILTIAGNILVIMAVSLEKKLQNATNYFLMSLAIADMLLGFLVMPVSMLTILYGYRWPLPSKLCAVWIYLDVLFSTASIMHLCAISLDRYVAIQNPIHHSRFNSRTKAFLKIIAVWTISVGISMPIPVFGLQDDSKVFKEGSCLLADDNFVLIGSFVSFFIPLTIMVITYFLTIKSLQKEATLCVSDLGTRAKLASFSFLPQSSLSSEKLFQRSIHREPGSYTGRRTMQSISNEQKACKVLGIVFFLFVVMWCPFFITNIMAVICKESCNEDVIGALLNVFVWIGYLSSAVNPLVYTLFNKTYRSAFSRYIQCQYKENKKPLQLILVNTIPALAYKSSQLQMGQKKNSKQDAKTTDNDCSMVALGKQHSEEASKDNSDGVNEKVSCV

Experiment [20] deals with Muscarinic acetylcholine receptor M1 (Homo sapiens) (UniProt P11229). Briefly: Cholinergic receptor muscarinic 1 (CHRM1) small molecule antagonists, cell-based qHTS assay (AID 1963588). Further: nearly all actives have a fitted effect of over 40% in size. Further: potency means the concentration at half of the fitted maximal effect. Put shortly: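 CHRM1-CHO calcium-flux assay, antagonist mode. Cells were seeded 18 h, dye-loaded 1 h at 37 C and given compound for 5 min at RT, then acetylcholine was added at 50nM. FDSS fluorescence was read 3 min; 15 concentrations, three runs.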
Muscarinic acetylcholine receptor M1 (Homo sapiens), sequence (P11229 whole entry, looked up): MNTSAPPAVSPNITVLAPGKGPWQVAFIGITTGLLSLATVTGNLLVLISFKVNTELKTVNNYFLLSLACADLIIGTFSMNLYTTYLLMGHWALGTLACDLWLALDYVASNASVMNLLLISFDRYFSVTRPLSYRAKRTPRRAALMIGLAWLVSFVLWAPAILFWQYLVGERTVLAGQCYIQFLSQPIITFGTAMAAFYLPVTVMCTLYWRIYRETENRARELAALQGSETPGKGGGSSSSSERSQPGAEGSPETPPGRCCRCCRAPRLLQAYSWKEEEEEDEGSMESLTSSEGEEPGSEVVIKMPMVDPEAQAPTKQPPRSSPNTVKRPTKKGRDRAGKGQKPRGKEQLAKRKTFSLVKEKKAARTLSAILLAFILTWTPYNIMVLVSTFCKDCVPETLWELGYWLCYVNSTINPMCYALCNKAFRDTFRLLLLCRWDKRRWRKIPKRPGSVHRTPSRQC

This note sets out measurements from PubChem BioAssay (Tox21).

Unmarked numbers belong to inactive results. Results filed as inconclusive are left out. The source made the active and inactive calls. Unless noted, the call rests on the fitted dose curve.

Beta-2 adrenergic receptor (Homo sapiens), sequence (P07550 whole entry, looked up): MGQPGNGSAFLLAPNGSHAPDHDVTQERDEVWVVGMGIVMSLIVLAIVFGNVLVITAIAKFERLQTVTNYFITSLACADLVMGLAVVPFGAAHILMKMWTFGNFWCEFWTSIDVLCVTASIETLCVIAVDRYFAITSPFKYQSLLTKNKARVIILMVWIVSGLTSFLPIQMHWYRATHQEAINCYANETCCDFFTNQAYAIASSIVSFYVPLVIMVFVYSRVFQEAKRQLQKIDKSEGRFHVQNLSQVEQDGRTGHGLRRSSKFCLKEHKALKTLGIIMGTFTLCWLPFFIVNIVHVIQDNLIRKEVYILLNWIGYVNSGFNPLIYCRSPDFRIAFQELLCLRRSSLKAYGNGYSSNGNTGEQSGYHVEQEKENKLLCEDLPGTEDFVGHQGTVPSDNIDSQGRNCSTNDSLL
D(2) dopamine receptor (Homo sapiens), sequence (P14416 whole entry, looked up): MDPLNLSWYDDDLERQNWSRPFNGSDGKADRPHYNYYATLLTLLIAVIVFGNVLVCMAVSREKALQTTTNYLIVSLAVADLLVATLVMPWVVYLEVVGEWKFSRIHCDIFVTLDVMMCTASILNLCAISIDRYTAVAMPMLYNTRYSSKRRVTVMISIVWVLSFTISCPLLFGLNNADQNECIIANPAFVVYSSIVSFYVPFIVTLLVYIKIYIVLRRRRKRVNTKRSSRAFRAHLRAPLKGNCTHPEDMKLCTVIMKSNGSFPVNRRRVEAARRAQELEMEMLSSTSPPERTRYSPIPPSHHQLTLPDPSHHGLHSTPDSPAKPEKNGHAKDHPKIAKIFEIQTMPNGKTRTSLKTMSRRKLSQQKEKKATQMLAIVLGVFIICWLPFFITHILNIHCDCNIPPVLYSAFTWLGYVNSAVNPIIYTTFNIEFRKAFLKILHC
KiSS-1 receptor (Homo sapiens), sequence (Q969F8 whole entry, looked up): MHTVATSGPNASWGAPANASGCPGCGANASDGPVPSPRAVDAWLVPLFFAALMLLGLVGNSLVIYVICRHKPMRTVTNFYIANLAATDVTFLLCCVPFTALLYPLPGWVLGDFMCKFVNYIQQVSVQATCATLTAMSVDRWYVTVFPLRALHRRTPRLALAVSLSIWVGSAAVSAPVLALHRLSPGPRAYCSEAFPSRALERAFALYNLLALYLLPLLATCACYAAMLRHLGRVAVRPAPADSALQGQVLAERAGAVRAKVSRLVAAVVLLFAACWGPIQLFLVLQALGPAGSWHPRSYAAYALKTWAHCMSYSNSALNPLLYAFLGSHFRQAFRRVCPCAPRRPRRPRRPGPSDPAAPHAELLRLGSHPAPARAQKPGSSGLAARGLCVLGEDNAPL

Regarding `CCCCCCCCN1CCCC1=O`, the Potency result in experiment [1], in [2], in [3], in [6], in experiment [7] and in experiment [8] was “inactive” each time. In addition, the Potency result in experiment [9], in experiment [10], in experiment [11], in [12], in [13] and in experiment [14] was “inactive” in each case. The Potency entry in experiment [15], in [16], in [17] and in experiment [18] was “inactive” throughout. Moreover, the outcome in [4] and in [5] was inactive.

Regarding `CCCCCCCCCCCC(=O)N(CC)CC`, the Potency entry in experiment [1], in experiment [2], in experiment [3], in experiment [6], in experiment [7] and in experiment [8] was “inactive” each time. The Potency entry in experiment [9], in [10], in experiment [11], in [19], in [20] and in experiment [12] was “inactive” throughout. Moreover, the Potency result in [15], in [17] and in experiment [18] was “inactive” each time. Also, the outcome in experiment [4] and in [5] was inactive.

As for `CCCCCCCCC1CO1` (configuration not stated), the Potency entry in experiment [1], in [2], in experiment [3], in [6], in experiment [7] and in [8] was “inactive” in each case. The Potency result in experiment [9], in experiment [10], in experiment [19], in [20], in [12] and in [13] was “inactive” each time. Also, the Potency result in experiment [14], in [15], in [17] and in [18] was “inactive” throughout. The result in experiment [4] and in [5] was inactive.

With `CC(CCc1ccccc1)NCC(O)c1ccc(O)c(C(N)=O)c1` (configuration not stated), the Potency entry in experiment [1], in experiment [2], in experiment [3], in experiment [6], in experiment [7] and in experiment [8] was “inactive” in each case. The Potency entry in experiment [9], in experiment [13], in [14] and in experiment [18] was “inactive” each time. Further, the outcome in [4] and in [5] was inactive. For the same compound, in [17], the Potency is 3.31 µM (active).

`CN1[C@@H]2CC[C@H]1CC(OC(=O)c1c[nH]c3ccccc13)C2` (some centres not stated): the Potency result in [1], in [2], in [3], in [6], in experiment [7] and in [8] was “inactive” in each case. In addition, the Potency entry in [9], in [13], in experiment [14], in experiment [17] and in experiment [18] was “inactive” throughout. Further, the outcome in experiment [4] and in experiment [5] was inactive.

For `CCN(CC)CCSC(=O)C(c1ccccc1)c1ccccc1`, the Potency result in experiment [1], in experiment [3], in experiment [6], in experiment [7], in [8] and in experiment [9] was “inactive” in each case. In addition, the Potency result in experiment [15] and in experiment [17] was “inactive” throughout. The Potency in experiment [2] was 33.5 µM (active); in experiment [11] it was 1.45 µM (active); in experiment [19], 3.38 µM (active); in experiment [20], 10.3 nM (active). The outcome in [4] and in [5] was inactive.

As for `NCCCC[C@H](N[C@@H](CCc1ccccc1)C(=O)O)C(=O)N1CCC[C@H]1C(=O)O`, the Potency result in experiment [1], in experiment [2], in experiment [3], in experiment [6], in [7] and in experiment [8] was “inactive” throughout. Moreover, the Potency result in [9], in [10], in [13], in [14], in [15] and in [16] was “inactive” throughout. Also, the Potency entry in experiment [17] and in experiment [18] was “inactive” throughout. Also, the result in [4] and in experiment [5] was inactive.

Consider `COc1c(C)c2c(c(O)c1C/C=C(\C)CCC(=O)OCCN1CCOCC1)C(=O)OC2`, for which the Potency result in [1], in experiment [2], in [3], in experiment [6], in [7] and in experiment [8] was “inactive” in each case. Also, the Potency result in experiment [9], in [15], in [16], in experiment [17] and in [18] was “inactive” in each case. For the same compound, the outcome in experiment [4] and in experiment [5] was inactive.
